Results filed as inconclusive are left out. Values without a mark were called inactive. The source made the active and inactive calls. Calls follow the shape of the dose curve; as a rule, active = well fitted inhibition curve with a large enough effect; inconclusive = small, poorly fitted or top-dose-only effect; inactive = no such curve, though single readings can be large or run the other way.
Test: BET inhibitor-based combinations targeting novel dependencies in MECOM-rearranged (r) AML: SET-2 cell line (AID 2202231); also: nearly all actives have a fitted effect of over 35% in size;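 as to viability: plate controls were DMSO treated cells for no effect and wells without cells for full effect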
Conditions: SET-2 AML cells viability, CellTiter-Glo luminescence, 48 h; viability: stronger effect = lower value, series mostly up to about 46 µM
Summary of the method: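 AML cell lines seeded at 500 cells/well, treated with 11-point dose curves for 48 h. Viability by CellTiter-Glo luminescence, normalised to DMSO and empty wells; activity expressed as AUC and per-cell-line Z-transformed AUC.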
Potency is read from the fitted curve at half-maximal effect.

**Q.** Which Potency does the source give for `CC(=O)O/N=C1\C(=O)N(Cc2cc(Cl)ccc2Cl)c2ccc(Cl)cc21` here?
**A.** 9.34 µM (active)

**Q.** With `NC(=O)c1cc(F)cc2c1C(=O)N(C1CCN(C3CCC(F)(F)CC3)CC1)C2` as the compound, how does the viability read?
**A.** 106%

**Q.** Which Potency does the source give for `CN1N=C(N)c2cn([C@@H]3O[C@H](COP(=O)(O)O)[C@@H](O)[C@@H]3O)c3ncnc1c23` here?
**A.** 2.63 µM (active)

**Q.** For `O=C(NO)c1cnc(NC2(c3ccccc3)CC2)nc1`, which Potency is on record?
**A.** 6.61 µM (active)

**Q.** With `C=CC(=O)N1CC[C@@H](Oc2nc(Nc3ccc(N4CCC(N5CCN(C)CC5)CC4)cc3)c(C(N)=O)nc2CC)C1` as the compound, how does the Potency read?
**A.** 10.2 µM (active)

**Q.** For `C=CC(=O)Nc1cccc(Oc2nc(Nc3ccc(N4CCN(C)CC4)c(F)c3)nc3[nH]ccc23)c1`, which Potency is on record?
**A.** 14.8 µM (active)

**Q.** With `O=C(/C=C/c1ccc(CN(CCO)CCc2c[nH]c3ccccc23)cc1)NO` as the compound, how does the Potency read?
**A.** 0.166 µM (active)

**Q.** For `Cc1oc(=O)oc1CN1CCN(c2cc3c(cc2F)c(=O)c(C(=O)O)c2n3C(C)S2)CC1` (configuration not stated), which viability is on record?
**A.** 116%

**Q.** Which Potency does the source give for `COc1cc2c3c(n(CCCn4ccnc4)c(=O)c2cc1OC)-c1cc2c(cc1C3=O)OCO2` here?
**A.** 0.0372 µM (active)

**Q.** With `O=C(/C=C/c1cccnc1)NCCCCC1CCN(C(=O)c2ccccc2)CC1` as the compound, how does the viability read?
**A.** 119%

**Q.** With `CN[C@@H]1[C@@H](O)[C@@H](O[C@@H]2[C@@H](O)[C@H](O[C@H]3O[C@H](CN)[C@@H](O)[C@H](O)[C@H]3O)[C@@H](N)C[C@H]2NC(=O)C(O)CN)OC[C@]1(C)O` (some centres not stated) as the compound, how does the viability read?
**A.** 116%

**Q.** With `Cc1[nH]nc2ncc(C(=O)N3CCC[C@H]3c3ccc(Cl)cc3)cc12` as the compound, how does the viability read?
**A.** 105%

Reference: PubChem BioAssay (NCATS)
